Results as given in PubChem BioAssay AID1159580 (chemical genetic matrix, 2015).
In all, about 5,500 compounds went through this assay and about 2,000 (36%) were called active. Roughly 18% stayed inconclusive and do not appear here. Cut-off read from the data, not from the text of the source: active = normalized growth mostly below about 0.91 (no sharp cut-off); inconclusive = no clear call, values can overlap the other calls; inactive = mostly above about 0.92. This is one part of the list.

Test: chemical genetic growth profiling, strain panel (AID 1159580);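 note: tested at 20 µM; growth read once vehicle control cultures reached saturation at 30 °C; 1 = growth at the plate median or of vehicle wells; lower values mean less growth of the strain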
Details: growth OD
[1] = S. cerevisiae deletion strains, locus YAL040C, strain CLN3, active compounds read low
[2] = S. cerevisiae deletion strains, locus YCL061C, strain MRC1 (second series), active compounds read low
[3] = S. cerevisiae deletion strains, locus YDR150W, strain NUM1, active compounds read low
[4] = S. cerevisiae deletion strains, locus YDR363W, strain ESC2, active compounds read low
[5] = S. cerevisiae deletion strains, locus YER002W, strain NOP16, active compounds read low
[6] = S. cerevisiae deletion strains, locus YMR263W, strain SAP30, active compounds read low
[7] = S. cerevisiae deletion strains, locus YMR307W, strain GAS1, active compounds read low
[8] = S. cerevisiae deletion strains, locus YNL175C, strain NOP13, active compounds read low
[9] = S. cerevisiae deletion strains, locus YNL197C, strain WHI3, active compounds read low
[10] = S. cerevisiae deletion strains, locus YNL224C, strain SQS1, active compounds read low
[11] = S. cerevisiae deletion strains, locus YOR083W, strain WHI5 (second series), active compounds read low
[12] = S. cerevisiae deletion strains, locus YPL055C, strain LGE1, active compounds read low
[13] = S. cerevisiae deletion strains, locus YAL013W, strain DEP1, active compounds read low
[14] = S. cerevisiae deletion strains, locus YJR075W, strain HOC1, active compounds read low
[15] = S. cerevisiae deletion strains, locus YNL153C, strain GIM3, active compounds read low
[16] = S. cerevisiae deletion strains, locus YNL322C, strain KRE1, active compounds read low
[17] = S. cerevisiae deletion strains, locus YPL241C, strain CIN2, active compounds read low

Measured: normalized growth

CNC(=O)c1cc2c(cn1)[nH]c1ccccc12
inactive: [1] 1.01 | [2] 1.01 | [3] 1 | [4] 1.01 | [5] 0.995 | S. cerevisiae deletion strains, locus YGR229C, strain SMI1, active compounds read low 1.05 | [6] 1 | [7] 0.997 | S. cerevisiae deletion strains, locus YNL128W, strain TEP1, active compounds read low 0.97 | [8] 0.986 | [9] 0.983 | [10] 0.989 | [11] 0.993 | [12] 1.02

C=CC1CN2CCC1CC2C(OC(C)=O)c1ccnc2ccc(OC)cc12 (configuration not stated)
inactive: [13] 1.01 | S. cerevisiae deletion strains, locus YBR229C, strain ROT2, active compounds read low 0.993 | S. cerevisiae deletion strains, locus YDL101C, strain DUN1, active compounds read low 1 | [3] 1.02 | S. cerevisiae deletion strains, locus YEL061C, strain CIN8, active compounds read low 0.957 | S. cerevisiae deletion strains, locus YGR078C, strain PAC10, active compounds read low 1 | S. cerevisiae deletion strains, locus YHR030C, strain SLT2, active compounds read low 1.06 | S. cerevisiae deletion strains, locus YHR087W, strain rtc3, active compounds read low 0.95 | S. cerevisiae deletion strains, locus YJL187C, strain SWE1, active compounds read low 1.01 | S. cerevisiae deletion strains, locus YJR043C, strain POL32, active compounds read low 1 | [14] 0.997 | S. cerevisiae deletion strains, locus YKL190W, strain CNB1, active compounds read low 0.982 | S. cerevisiae deletion strains, locus YLR039C, strain RIC1, active compounds read low 1.06 | S. cerevisiae deletion strains, locus YLR058C, strain SHM2 (second series), active compounds read low 1 | S. cerevisiae deletion strains, locus YLR085C, strain ARP6, active compounds read low 0.975 | S. cerevisiae deletion strains, locus YLR262C, strain YPT6, active compounds read low 1.06 | S. cerevisiae deletion strains, locus YML094W, strain GIM5, active compounds read low 0.997 | S. cerevisiae deletion strains, locus YMR219W, strain ESC1, active compounds read low 1 | [6] 0.984 | [7] 0.916 | [15] 1.02 | S. cerevisiae deletion strains, locus YNL298W, strain CLA4 (second series), active compounds read low 0.967 | [16] 1 | S. cerevisiae deletion strains, locus YNR030W, strain Alg12, active compounds read low 0.998 | [12] 0.999 | [17] 1 | S. cerevisiae deletion strains, locus YPR135W, strain CTF4, active compounds read low 1 | S. cerevisiae strains, strain wild type, active compounds read low 0.974

CNCCC(Oc1ccccc1OC)c1ccccc1 (configuration not stated)
inactive: [13] 0.996 | [1] 1.01 | [2] 1 | [3] 1.01 | [4] 1 | [5] 1 | [14] 1.01 | [15] 1.03 | [8] 1 | [9] 1.01 | [10] 1.01 | [16] 1 | [11] 1.03 | [12] 1.02 | [17] 0.996
